Source: PubChem BioAssay AID504332 (National Center for Advancing Translational Sciences (NCATS), 2011)
The whole screen tested about 350,000 compounds, of which about 31,000 (8.9%) were called active. About 15% were inconclusive and are not listed. The list comes from a sample in which actives are over-represented; it also holds similar structures and randomly drawn compounds. Where a call stands in place of a potency, no number is given. Values without a mark were called inactive. Calls come from the whole dose curve; as a rule, active = well fitted inhibition curve with a large enough effect; inconclusive = small, poorly fitted or top-dose-only effect; inactive = no such curve, though single readings can be large or run the other way.

What follows are molecules tested against Histone-lysine N-methyltransferase EHMT2 (Homo sapiens) (UniProt Q96KQ7) (assay: qHTS Assay for Inhibitors of Histone Lysine Methyltransferase G9a). Settings: G9a H3K9 monomethylation, AlphaScreen, 2 h; series mostly up to 59 µM.
Text: Methylated lysines, on the N-terminal tails of histone proteins serve as epigenetic markers to recruit factors that can then modify local chromatin structure to lead to functional consequences. G9a and other members of the SUV39 family of the SET domain-containing superfamily of histone lysine methyltransferases (HMT) have been identified to specifically methylate Lys9 of histone H3 (H3K9). G9a catalyzes the mono- and di-methylation of H3K9 in mammalian euchromatic regions, where the resulting H3K9me2 is indicative of transcriptional repression. […] The inhibition of G9a will result in transcriptional activation and work synergistically with DNA methyltransferase and histone deacetylase inhibitors, to kill cancer cells. This qHTS assay for identification of G9a inhibitors is a chemiluminescence based AlphaScreen (PerkinElmer). Methylation of biotinylated-histone peptide is measured through specific antibody-based detection, in conjunction with streptavidin-coated donor and anti-IgG antibody-coated acceptor beads. The method is particularly well suited for detection of inhibitors acting by the desired histone peptide competitive mechanism and is applicable to testing other HMTs. Although AlphaScreen has significant advantages with its utility in a variety of epigenetic target assays, the primary screening data provided in this deposition should be used with caution due to the prevalence of screening artifacts. An AlphaScreen counterscreen is highly recommended to be run against any putative actives to eliminate non specific artifacts. Alternatively, one can use other AlphaScreen assays in PubChem to filter out promiscuous hits. Quinn et al. A chemiluminescence-based method for identification of histone lysine methyltransferase inhibitors. Mol Biosyst 6(5): 782-8. 2010. PMID: 20567762 [2] Baell,Holloway. New substructure filters for removal of pan assay interference compounds (PAINS) from screening libraries and for their exclusion in bioassays. J Med Chem. 53(7):2719-40. 2010. PMID: 20131845 NIH Molecular Libraries Probe Production Network [MLPCN] NIH Chemical Genomics Center [NCGC] Structural Genomics Consortium (SGC) NIH Grant: 5U54 MH084681-02
To each well of a 1,536w plate, 2ul of HMT enzyme (final 20nM) were added, using a nanoliter dispenser. The G9a- and GLP-inhibitor BIX-01294 (CID: 25150857) are used as an intraplate control, with a 16-point titration in duplicate. A Kalypsys pin-tool transferred 23nl of library compound solution in DMSO to each well. Following a 15 min incubation of enzyme with compounds at room temperature, 1ul mixture of b-H3K9 peptide substrate (final 500nM) and SAM cofactor (final 20uM) were added. Reactions were allowed to proceed at room temperature for 2 hours. Methylated b-H3K9 peptide product was detected with 0.5 ug/mL rabbit polyclonal anti-monomethyl histone H3K9 antibody (Abcam Inc., Cambridge, MA) and 20 ug/mL each streptavidin-coated donor and anti-rabbit IgG acceptor AlphaScreen beads. Antibody and beads were added in a 1ul dispense, for a final volume of 4ul, and plates were incubated, protected from the light, for 10 min at room temperature. Microplates were then read on an EnVision multilabel plate reader using the 1,536 plate HTS AlphaScreen aperture (excitation time 80 ms, measurement time 240 ms).
Note: nearly all actives have a fitted effect of over 75% in size.
Potency is the fitted concentration of half-maximal effect.

Sequence of Histone-lysine N-methyltransferase EHMT2 (Homo sapiens) (Q96KQ7 913-1193 limits assumed): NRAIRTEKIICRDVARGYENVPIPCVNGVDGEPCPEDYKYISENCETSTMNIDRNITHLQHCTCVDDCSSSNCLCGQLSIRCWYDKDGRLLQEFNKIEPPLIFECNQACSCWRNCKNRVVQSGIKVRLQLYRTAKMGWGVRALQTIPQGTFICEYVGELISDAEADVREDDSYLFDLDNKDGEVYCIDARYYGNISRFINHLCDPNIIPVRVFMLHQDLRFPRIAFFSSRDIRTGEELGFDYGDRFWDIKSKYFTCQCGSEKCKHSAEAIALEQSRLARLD

SMILES	Potency	activity, negative = inhibition
CCN(CC)CC(=O)c1c[nH]c2ccc(OC)cc12	–	-8.26% [at 102 µM]
CCCc1[nH]nc2c1C(c1c(C)nn(-c3ccccc3)c1Cl)C(C#N)=C(N)O2 (configuration not stated)	–	-26.6% [at 12.7 µM]
CS(=O)(=O)c1ccc(Cl)c(NC(=O)COC(=O)c2cccc(S(=O)(=O)N3CCCC3)c2)c1	56.2 µM (active)	–
COc1ccc(Cl)cc1NC(=O)CCn1c(=O)c2cccn2c2ccccc21	inactive	–
CC(C)c1ccc2oc(=O)cc(CN3CCN(Cc4ccccc4)CC3)c2c1	50.1 µM (active)	–
Cc1ccc(CN2CCN(Cc3ccccc3-c3ccco3)CC2CCO)o1 (configuration not stated)	inactive	–
O=S(=O)(N/N=C\c1cccn1-c1ccccc1)c1ccc2ccccc2c1	31.6 µM (active)	–
CCN(C(=O)COC(=O)Cc1c(F)cccc1Cl)c1c(N)n(Cc2ccccc2)c(=O)[nH]c1=O	–	1.45% [at 12.7 µM]
COc1ccc(OC)c(CN2CCN(C(=O)CNC(=O)c3cc(C)cc(C)c3)CC2)c1	inactive	–
CC(C#N)(NC(=O)CN1CCN(S(=O)(=O)c2cc(C(F)(F)F)ccc2Cl)CC1)C1CC1 (configuration not stated)	inactive	–
O=C(O)c1ccccc1-c1ccccc1C(=O)Nc1ccccc1Br	inactive	–
COc1ccccc1N1CCN(C(=O)C2CCN(S(=O)(=O)c3c(C)noc3/C=C/c3ccc(C)cc3)CC2)CC1	inactive	–
O=C(NCC(c1ccco1)N1CCc2ccccc2C1)c1ccccc1Cl (configuration not stated)	inactive	–
CC(=O)Oc1ccc(N(C(C)=O)S(=O)(=O)c2ccc3ccccc3c2)cc1Br	inactive	–
COC(=O)c1ccc(CN2CCCC(C(=O)Nc3cccc(-n4cnnn4)c3)C2)cc1 (configuration not stated)	inactive	–
CCc1ccc(C(=O)COC(=O)c2ccco2)cc1	inactive	–
O=S1(=O)CC/C(=N\Nc2ccc(F)cc2)c2ccsc21	10 µM (active)	–
COC(=O)c1cccc(-n2[nH]nnc2=S)c1	8.91 µM (active)	–
CCOc1ccc(N(C)S(=O)(=O)c2cc(-c3cnc(C)o3)ccc2OC)cc1	inactive	–
CCCNC(=O)CSc1nc(Cc2ccccc2)nc2ccccc12	inactive	–
O=C(c1c(F)cccc1Cl)N1CCN(S(=O)(=O)c2ccc3c(c2)OCCCO3)CC1	inactive	–
COc1ccc(-c2ccc(CCC(=O)O)n2-c2ccc(O)cc2)cc1	31.6 µM (active)	–
CC(CCCc1ccccc1)NC(=O)c1nn(-c2ccc(Cl)cc2)nc1CO (configuration not stated)	inactive	–
CN(CC(=O)NCC(c1ccccc1)N1CCCC1)S(=O)(=O)c1ccc(Cl)cc1 (configuration not stated)	–	-5.36% [at 12.7 µM]
CSCCC(NC(=O)c1ccco1)C(=O)Nc1cc(C)ccn1 (configuration not stated)	–	-23.1% [at 102 µM]

SMILES	Potency	activity, negative = inhibition
FC(F)(F)c1ccc2c3n(nc2c1)CCN=C3c1ccc(Cl)cc1	–	23% [at 2.33 µM]
COc1cc(/C=N/O)ccc1OCc1ccc([N+](=O)[O-])cc1	inactive	–
Cc1ccc(C2=NN(C(=O)CSc3nc(N)cc(N)n3)C(c3ccco3)C2)cc1 (configuration not stated)	50.1 µM (active)	–
COc1ccccc1NC(=O)CC(NCCN(C)C)C(=O)O (configuration not stated)	–	17.5% [at 102 µM]
Cc1ccn2c(=O)nc(SCC(=O)NCc3ccc(F)cc3)nc2c1	inactive	–
O=C(CSc1cccc[n+]1[O-])c1ccc(-c2ccccc2)cc1	3.55 µM (active)	–
COc1ccc(-n2ncc3c2CC(C)(C)CC3NC(=O)CCc2c(C)nn(C)c2C)cc1 (configuration not stated)	inactive	–
CCc1ccc(NC(=O)CSc2nc3c([nH]c4ccccc43)c(=O)n2-c2cccc(OC)c2)cc1	inactive	–
CC(C)n1c(-c2cccs2)nc2ccccc21	inactive	–
Cc1ccccc1OCC(=O)N(Cc1cccc(F)c1)C1CCS(=O)(=O)C1 (configuration not stated)	inactive	–
COC(=O)c1cn(C(=O)c2ccc(Cl)cc2)c2ccccc12	inactive	–
CC1CCN(S(=O)(=O)c2ccc3c(ccn3CC(=O)O)c2)CC1	inactive	–
COCCN1C(=O)N[C@@H](c2ccccc2)C(C(=O)OC)=C1C	inactive	–
Cc1nc2sc(C(c3ccco3)N3CCOCC3)c(O)n2n1 (configuration not stated)	11.2 µM (active)	–
COc1cccc(CCNC(=O)COc2cccc3c2OC(C)(C)C3)c1	inactive	–
O=C(COC(=O)c1cnccn1)Nc1ccc(Cl)cc1C(F)(F)F	–	-3.19% [at 0.501 µM]
CC(C)OC(=O)C(C#N)c1nc2ccccc2nc1N1CCN(Cc2ccccc2)CC1 (configuration not stated)	inactive	–
O=S(=O)(NCc1ccccc1Br)c1ccccc1Br	–	7.86% [at 2.33 µM]
O=C(COC(=O)Cc1ccccc1F)NCCc1ccccc1	–	-6.48% [at 2.33 µM]
O=C(Nc1ccccc1)N1CCN(C(=O)Nc2ccccc2)CC1	inactive	–
COC(=O)C1=C(C)NC(=O)/C1=C/c1ccc(CNS(=O)(=O)c2ccc(C)cc2)o1	50.1 µM (active)	–
Cc1cc(C)c(S(=O)(=O)n2cc(C(C)C(N)C(=O)O)c3ccccc32)c(C)c1 (configuration not stated)	–	11.6% [at 12.7 µM]
O=C(/C=C/c1cccc(C(F)(F)F)c1)N1CCN(c2ccccn2)CC1	inactive	–
COc1cc(/C(=C/c2ccccc2)c2ccccc2)c2c(c1)oc1ccccc12	–	39.3% [at 102 µM]
NC(=O)N1CCc2ccccc21	–	21.5% [at 102 µM]

SMILES	Potency	activity, negative = inhibition
Cc1ccc(-c2cc(-c3coc4ccccc4c3=O)c3c(n2)-c2cc(Cl)ccc2OC3)cc1	inactive	–
CCOC(=O)C1=C(O)/C(=C/c2cc(C)n(-c3ccccc3)c2C)N=C1C	50.1 µM (active)	–
CN1C=CC=C/C1=C1\SC(=S)N(Cc2ccccc2)C1=O	20 µM (active)	–
c1ccc(-n2nnnc2-c2cccnc2)cc1	inactive	–
COc1ccc(C(CNC(=O)c2ccc(NS(=O)(=O)c3ccc(F)c(C)c3)cc2)N(C)C)cc1 (configuration not stated)	inactive	–
OCCn1c(-c2ccccc2)csc1=Nc1ccccc1	44.7 µM (active)	–
Cn1c(=O)c2c(nc(SCC(=O)Nc3ccc(F)cc3)n2Cc2ccc(Cl)cc2)n(C)c1=O	inactive	–
CN(C)S(=O)(=O)c1ccc(C(=O)NCC2(N3CCOCC3)CCCCC2)cc1	–	0.405% [at 2.33 µM]
O=C(Nc1ccc(F)c([N+](=O)[O-])c1)C1CC(=O)N(Cc2ccccc2)C1 (configuration not stated)	–	-40.7% [at 102 µM]
O=C(CN1C(=O)NC2(CCCC2)C1=O)OCCOc1ccc(F)cc1	–	-1.07% [at 0.501 µM]
CCc1cccc(NC(=O)COC(=O)C2CCN(c3ccc(C(F)(F)F)cn3)CC2)c1	–	10.8% [at 0.501 µM]
CC(C)(C)C(=O)c1cnc(Nc2ccccc2)s1	inactive	–
CCOC(=O)[C@H]1[C@H]2COc3cc(OC)ccc3[C@@H]2N2C(=O)N(c3ccc(Br)cc3)C(=O)[C@@]12C	–	-5.49% [at 102 µM]
CC(C)NC(=O)/C(C#N)=C\c1ccc(N(C)C)c(Br)c1	39.8 µM (active)	–
CCCN1CN=C(NS(=O)(=O)c2ccc(NC(C)=O)cc2)NC1	inactive	–
O=C(COC(=O)c1cc(=O)[nH]c2ccccc12)NCc1cccc(Cl)c1	–	1.96% [at 12.7 µM]
COc1cccc(NC(=O)c2ccc3nc(CCc4ccccc4)oc3c2)c1	inactive	–
O=C(Nc1ccccc1N1CCCC1)c1ccc2ccccc2c1	44.7 µM (active)	–
CCN(CC)c1ccc(NC(=O)c2ccc(Cl)nc2)cc1	10 µM (active)	–
Cc1ccc(-n2cnc3cc(C(=O)NCCC4=CCCCC4)ccc32)cc1Cl	inactive	–
Cc1ccc(-c2cc(C(F)(F)F)c(C#N)c(SCC(=O)Nc3ccccc3)n2)cc1	inactive	–
Fc1ccc(Nc2nc(SCc3ccccc3Cl)nc3ccccc23)cc1	inactive	–
COc1ccc(NC(=O)ON=C2c3ccccc3-c3ccccc32)cc1	25.1 µM (active)	–
Cc1ccc(C(C)(C)C)c(OCCCCN2CCCC2)c1	8.91 µM (active)	–
CCCc1cc(=O)[nH]c(SCC(=O)Nc2sc3c(c2C#N)CCCC3)n1	inactive	–

SMILES	Potency	activity, negative = inhibition
CCOc1cc(/C=C(\C#N)c2nc(-c3cccs3)c(NC(C)=O)s2)ccc1O	inactive	–
COc1ccc(C)cc1NC(=O)C(=O)NCCc1sc(-c2cccc(C)c2)nc1C	inactive	–
CC(=O)Nc1c2c(nn1-c1cccc(C)c1)CSC2	inactive	–
Cc1ccc(-n2nc3cc(Cl)c(NC(=O)c4ccco4)cc3n2)cc1	inactive	–
Cc1ccc(C)c(NC(=O)CN(C)C(=O)c2ccc3ncsc3c2)c1	inactive	–
CCCn1nnc2sc3c(c2c1=O)CCC(C)C3 (configuration not stated)	inactive	–
N/C(=N\OC(=O)/C=C/c1ccccc1)c1ccc(Br)cc1	–	23.4% [at 102 µM]
CCN(Cc1ccccc1)C(=O)c1cn(-c2cccc(OC)c2)c(=O)c2ccccc12	11.2 µM (active)	–
CCc1ccc2ncc(C(=O)c3ccccc3)c(N3CCOCC3)c2c1	56.2 µM (active)	–
COc1ccc(OC)c(C(c2nnnn2C(C)(C)C)N2CCc3ccccc3C2)c1 (configuration not stated)	50.1 µM (active)	–
CCOc1ccc(N2CC(C(=O)NCc3ccccn3)CC2=O)cc1 (configuration not stated)	inactive	–
O=C(CNS(=O)(=O)c1cccs1)N1CCN(c2ccccc2Cl)CC1	inactive	–
Cc1ccc(N2C(=O)C3CC3C2=O)cc1 (configuration not stated)	inactive	–
Cc1ccc(NC(=O)Nc2sc3nc4n(c(=O)c3c2C)CCC(C)CC4)c(Cl)c1 (configuration not stated)	inactive	–
COc1ccc(C(=O)NC2CCN(C(=O)Nc3ccc(F)cc3)CC2)cc1	inactive	–
Cc1ccc(OCC(=O)OCc2cc(=O)n3nc(C4CC4)sc3n2)cc1	inactive	–
CCC(=O)N1CCc2cc(CNS(=O)(=O)c3ccc(Br)s3)ccc21	inactive	–
Cn1c(=O)[nH]c(=O)c2c1nc(N1CCCCCC1)n2CC(=O)c1ccccc1	inactive	–
COc1cccc(CNC(=O)C2CC(=O)N(C3CCCCCCC3)C2)c1 (configuration not stated)	inactive	–
Cc1cccn2c(=O)c(/C=C3\SC(=S)N(CC(C)C)C3=O)c(NCCCOC(C)C)nc12	inactive	–
CCOc1ccc(-c2nnc3ccc(SC)nn23)cc1	inactive	–
Cc1ccc(NC(=O)C(=O)NCC(c2cccnc2)N2CCOCC2)cc1 (configuration not stated)	inactive	–
